In PubChem BioAssay (NCI):
The panel holds about 79,000 compounds, 15% with a hit somewhere; the sample as a whole holds those more often. Calls of active or inactive are those of the source. Rule as the data show it: active = growth inhibition above about 70%; inactive = the rest.

Assays:
[1] = NCI Yeast Anticancer Drug Screen. Data for the rad50 strain (AID 155);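 also: 0% = growth of vehicle-only cultures of the same strain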; details: S. cerevisiae rad50 strain growth inhibition; at 50.0 µM; hits give high values
How it was run: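 Cells are treated with compound, grown, and their growth is then scored against vehicle-only cultures of the same repair-deficient yeast strain.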

[2] = NCI Yeast Anticancer Drug Screen. Data for the mec2-1 strain (AID 157); details: S. cerevisiae mec2-1 strain, at 50.0 µM, hits give high values
How it was run: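 Compounds were applied to mec2-1 yeast cells. Their growth was then compared with that of vehicle-treated cultures to give growth inhibition.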

[3] = NCI Yeast Anticancer Drug Screen. Data for the sgs1 mgt1 strain (AID 161);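 also: 0% = growth of cultures given vehicle only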; details: S. cerevisiae sgs1 mgt1 strain, at 50.0 µM, hits give high values
How it was run: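 Percent growth inhibition was derived by comparing compound-exposed mutant yeast with vehicle-exposed cultures. The strain carries alterations in DNA damage repair.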

[4] = NCI Yeast Anticancer Drug Screen. Data for the cln2 rad14 strain (AID 165);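 also: 0% = growth equal to vehicle treated cultures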; details: S. cerevisiae cln2 rad14 strain, at 50.0 µM, hits give high values
How it was run: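 Strain: cln2 rad14 yeast, altered in cell cycle control and DNA damage repair. Read-out: growth inhibition vs vehicle.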

[5] = NCI Yeast Anticancer Drug Screen. Data for the bub3 strain (AID 167); details: S. cerevisiae bub3 mutant strain, at 50.0 µM, hits give high values
How it was run: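 Part of a panel of yeast mutants defective in DNA damage repair or cell cycle regulation. Each strain is grown with compound, and inhibition is calculated relative to solvent-treated cultures.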

[6] = NCI Yeast Anticancer Drug Screen. Data for the mlh1 rad18 strain (AID 175); details: S. cerevisiae mlh1 rad18 strain growth inhibition; at 50.0 µM; hits give high values
How it was run: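 A repair-deficient yeast strain is exposed to test compound, and growth is scored relative to vehicle-treated controls.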

Measured: growth inhibition

COC1CCC(/C(C#N)=C/C2CCC(NC(C)=O)CC2)CC1 (stereo unspecified)
inactive: [1] 3.95% | [2] 0.65% | [3] 25.9% | [4] 1% | [5] 22.1% | [6] 5.2%

CC(C)[C@@H]1CC[C@@H](C)C[C@H]1OC(=O)/C=C1\C(C(=O)O[C@@H]2C[C@H](C)CC[C@H]2C(C)C)[C@H]2C=C[C@@H]1O2 (stereo partly specified)
inactive: [1] -6.15% | [2] -13.6% | [3] -9.35% | [4] -25.1% | [5] -27.1% | [6] 6.5%

CNc1nnnn1-c1ccccc1C
inactive: [1] -10.8% | [2] -3.55% | [3] -10.8% | [4] -86.5% | [5] -4.05% | [6] -8.05%

CC1=Nc2cc(C)c(C)cc2N2C1=CC1=C(C(=O)c3cc4ccccc4cc3C1=O)C2C (stereo unspecified)
inactive: [1] 16% | [2] 9.8% | [3] 16.2% | [4] 23.1% | [5] -3.85% | [6] 23.6%

COC1OC(COS(C)(=O)=O)C2OC(C)(C)OC12 (stereo unspecified)
inactive: [1] 11.6% | [2] 1.85% | [3] 3.55% | [4] 11.6% | [5] -9.3% | [6] 21.9%

O=C1C(Cl)C(c2ccccc2)N1n1cnc2ccccc2c1=O (stereo unspecified)
inactive: [1] -16.2% | [2] -2.15% | [3] -24.1% | [4] -3.3% | [5] 3.9% | [6] -12.7%

O=C(OCc1ccccc1CN1CCCCC1)c1ccc([N+](=O)[O-])cc1Cl
inactive: [1] -7.4% | [2] -6.45% | [3] 0.85% | [4] -34.9% | [5] -2.6% | [6] -29.7%

CN(C)Cc1c(-c2ccc(Br)cc2)oc(-c2ccc(Br)cc2)c1Br
inactive: [1] -31.1% | [2] -8.7% | [3] -13.9% | [4] -10.4% | [5] 4.5% | [6] 7.2%

Cc1c([N+](=O)[O-])cc(C(=O)O)cc1[N+](=O)[O-]
inactive: [1] 35.6% | [2] -0.15% | [3] 16.4% | [4] -7.4% | [5] 2.55% | [6] 27.9%

Nc1ncnc2c1ncn2C1OC(C(O)CO)C(O)C1N (stereo unspecified)
inactive: [1] -15.7% | [2] -0.3% | [3] -13.7% | [4] -14.8% | [5] 0.55% | [6] -23.6%

COC1=C(N)C(=O)c2nc(-c3nc(C(=O)O)c(C)c(Br)c3N)ccc2C1=O
active: [1] 89.3% | [2] 92.2% | [3] 84.9% | [4] 89.2% | [5] 80.5% | [6] 92.7%

Cn1c(N)cc(=O)n(C)c1=O
inactive: [1] 22.6% | [2] 3.95% | [3] 18% | [4] 0.1% | [5] 17.5% | [6] 27%

CC1=CC(=O)C(CN(C)C)(CN(C)C)C(C)(C)C1
inactive: [1] 4.85% | [2] 9.35% | [3] 7.65% | [4] 0.25% | [5] -1.65% | [6] 13.1%

C/C(=C\O[Si](C)(C)C)c1ccccc1
inactive: [1] 37.6% | [2] 23.9% | [3] 12.4% | [4] 7.6% | [5] -11.2% | [6] 41.1%

CCOC(=O)CC(C)C1(C=O)CCCCC1=O (stereo unspecified)
inactive: [1] -3.2% | [2] -30.3% | [3] -11.7% | [4] 7.25% | [5] -19.5% | [6] -17.4%

CCC(=O)Nc1cc(C)ccc1Cl
inactive: [1] -3.95% | [2] -7.9% | [3] 3.2% | [4] -52.9% | [5] 5.9% | [6] -0.6%

Cn1c(=S)[nH]c2sc3c(c2c1=O)CCCCC3
inactive: [1] 12.2% | [2] -0.6% | [3] 8.25% | [4] 6.65% | [5] -4.05% | [6] 8.4%

Cc1ccc(C(=O)/C=C/c2ccc(N(C)C)cc2)cc1
inactive: [1] 38.8% | [2] 1.95% | [3] 34.8% | [4] 30.9% | [5] 29.4% | [6] 43.8%

C=C1CC/C=C(\C)CCC2C1CC2(C)C (stereo unspecified)
inactive: [1] -5.1% | [2] -17.1% | [3] 1.9% | [4] 12.2% | [5] 21.1% | [6] 10.9%

COc1cc(C(=O)N(C)N(C)C)cc(OC)c1OC
inactive: [1] 6.6% | [2] -9.6% | [3] 13.4% | [4] 10.9% | [5] -2.85% | [6] -5.6%

CC(C)CSCC1OC(n2cnc3c(N)nccc32)C(O)C1O (stereo unspecified)
inactive: [1] -6.15% | [2] -13.8% | [3] -7.85% | [4] 10% | [5] -12.7% | [6] -20.4%

O=C(O)/C=C/Sc1ccc(Cl)cc1
inactive: [2] 32.5% | [4] 59.9%
active: [1] 76% | [3] 79.3% | [5] 78% | [6] 78.4%

Cc1cccc(N2CC3CC4C=CC3(C2)O4)c1 (stereo unspecified)
inactive: [1] 13.7% | [2] 7.65% | [3] 4.45% | [4] -15.2% | [5] 22.1% | [6] 13.1%

CC(C)=CC(=O)OC1C2C(C)=CC(O)C(O)C2(C)C2C3(O)OCC24C(CC(=O)OC14)C(C)C3O (stereo unspecified)
active: [6] 86.8%
inactive: [1] 56.5% | [2] 38.1% | [3] 23.4% | [4] 48.4% | [5] 53.5%

O=C1CCC(=O)N2CCCCN12
inactive: [1] -4.7% | [2] -12.4% | [3] 11% | [4] 18.6% | [5] 22.5% | [6] 13.1%

CSC(=N/N=C(\C)c1ccccn1)SC
inactive: [1] 0.45% | [2] 6% | [3] 5.3% | [4] -46.2% | [5] -11.7% | [6] 5.85%

O=C1Nc2ccccc2/C1=N/N1C(=O)CSC1=S
inactive: [1] 28.6% | [2] 15% | [3] 32.5% | [4] 7.2% | [5] 15.6% | [6] 29.1%

CC(C(OC(=O)C1c2ccccc2-c2ccccc21)c1ccccc1)N(C)C (stereo unspecified)
active: [1] 99.5% | [2] 75.8% | [3] 99.5% | [4] 91.4% | [5] 99.4% | [6] 99.2%

O=C1Oc2ccccc2C(=O)C1=S1CCCC1
inactive: [1] 6.9% | [2] 12.1% | [3] 9.3% | [4] 18.6% | [5] 9.05% | [6] 14.6%

S=C(SCc1c(Cl)cccc1Cl)N1CCSCC1
inactive: [1] -13.9% | [2] -14.2% | [3] 23.1% | [4] -6.85% | [5] 53% | [6] 0.6%

O=C(NCC1(O)CCCCC1)c1ccccc1
inactive: [1] 3.65% | [2] -14.2% | [3] -5.55% | [4] -8.35% | [5] 3.8% | [6] 1.3%

Cc1ccc(Cl)cc1NC(=O)Oc1cc(C)c(Cl)c(C)c1
inactive: [1] 1% | [2] 8.2% | [3] -4.1% | [4] 6.85% | [5] 25.7% | [6] 4.35%

Cn1nc(C(=O)NN)c(=O)[nH]c1=O
inactive: [1] 10.9% | [2] -6.75% | [3] 0.8% | [4] -20.6% | [5] 6.6% | [6] 16.9%

CN1CCC(c2ccccc2)(C(O)(c2ccccc2)c2ccccc2)CC1
inactive: [1] 3.15% | [2] 1.25% | [3] -6% | [4] 12.1% | [5] 0.65% | [6] 12.7%

O=c1c2ccccc2c(=O)n2n1C1C=CC2C1
inactive: [1] -5% | [2] -7.15% | [3] 1.55% | [4] -6.4% | [5] 4.5% | [6] -4.55%

CCOC(=O)C(CCCBr)(C(=O)OCC)N1C(=O)c2ccccc2C1=O
inactive: [1] 20.8% | [2] -13.3% | [3] 10.9% | [4] 18.2% | [5] 31.8% | [6] 12.6%

COc1cc2c(cc1OC)C(C#N)(C(c1ccccc1)c1ccccc1)N(C(=O)c1ccccc1)C=C2 (stereo unspecified)
inactive: [1] 16.9% | [2] 3.45% | [3] 1.35% | [4] -1.15% | [5] -0.7% | [6] 30.9%

CC1(C)C(O)c2ccccc2OC1N1CCN(C2Oc3ccccc3C(O)C2(C)C)CC1 (stereo unspecified)
inactive: [1] -18.4% | [2] -1.35% | [3] 23.8% | [4] -4.65% | [5] -10.8% | [6] -8.6%

CCOC(=O)c1nnsc1NN
inactive: [1] 8.8% | [2] -7.45% | [3] -47.6% | [4] 0.95% | [5] -22.4% | [6] -4.1%

CC(C)(C)C1CCC2c3c([nH]c4ccccc34)C3C(=O)N(c4ccc(Cl)cc4)C(=O)C3C2C1 (stereo unspecified)
inactive: [1] 37.6% | [2] -20% | [3] -6.1% | [4] -44.4% | [5] -25.4% | [6] -13.2%

COc1ccc(CC2OC(C)CC(C)(C)O2)cc1 (stereo unspecified)
inactive: [1] 38.2% | [2] -12.2% | [3] 4.75% | [4] -55.8% | [5] -4.5% | [6] 37.2%
